Data published in PubChem BioAssay AID1159580 (chemical genetic matrix, 2015).
Several values for one entry are separate records, joined by “and”; a condition that tells them apart may be missing. Identical values can stand only once. Screen size: about 5,500 compounds; about 2,000 (36%) were called active. Roughly 18% stayed inconclusive and do not appear here. Rule as the data show it: active = normalized growth mostly below about 0.91 (no sharp cut-off); inconclusive = no clear call, values can overlap the other calls; inactive = mostly above about 0.92. This is one part of the list.

Assay: chemical genetic growth profiling, strain panel (AID 1159580);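 also: tested at 20 µM; growth read once vehicle control cultures reached saturation at 30 °C; 1 = growth at the plate median or of vehicle wells; lower values mean less growth of the strain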
Details: S. cerevisiae deletion strains, growth OD

Measured: normalized growth

NCC(N)C(=O)c1ccccc1 (stereo not drawn)
inactive: locus YAL013W, strain DEP1, hits give low values 1.01 | locus YAL021C, strain ccr4, hits give low values 0.979 | locus YAL026C, strain drs2, hits give low values 1.06 | locus YAL030W, strain snc1, hits give low values 1.02 | locus YBL061C, strain skt5, hits give low values 1.03 | locus YBR009C, strain hhf1, hits give low values 1.04 | locus YBR021W, strain FUR4, hits give low values 0.993 | locus YBR023C, strain chs3, hits give low values 1.02 | locus YBR171W, strain sec66, hits give low values 1.04 | locus YBR229C, strain ROT2, hits give low values 1.01 | locus YBR231C, strain swc5, hits give low values 1.02 | locus YBR279W, strain paf1, hits give low values 1.03 | locus YCL011C, strain gbp2, hits give low values 1.02 | locus YCL016C, strain dcc1, hits give low values 1.01 | locus YCL029C, strain bik1, hits give low values 0.995 | locus YCL061C, strain MRC1, hits give low values 1.03 | locus YCL069W, strain vba3, hits give low values 1.02 | locus YCR088W, strain abp1, hits give low values 1.02 | locus YDL005C, strain med2, hits give low values 1.03 | locus YDL035C, strain GPR1, hits give low values 1.02 | locus YDL040C, strain nat1, hits give low values 1.02 | locus YDL074C, strain BRE1, hits give low values 1.01 | locus YDL101C, strain DUN1, hits give low values 1.01 | locus YDL185W, strain tfp1, hits give low values 1 | locus YDL192W, strain arf1, hits give low values 1.01 | locus YDR001C, strain nth1, hits give low values 1.01 | locus YDR069C, strain doa4, hits give low values 1.02 | locus YDR101C, strain arx1, hits give low values 0.997 | locus YDR137W, strain rgp1, hits give low values 1.03 | locus YDR150W, strain NUM1, hits give low values 1.01 | locus YDR159W, strain sac3, hits give low values 1.05 | locus YDR162C, strain NBP2, hits give low values 1.02 | locus YDR195W, strain ref2 1.01 | locus YDR297W, strain sur2, hits give low values 1.02 | locus YDR318W, strain mcm21, hits give low values 1.01 | locus YDR334W, strain swr1, hits give low values 1.02 | locus YDR335W, strain msn5, hits give low values 1.03 | locus YDR388W, hits give low values 0.998 | locus YDR392W, strain spt3, hits give low values 0.962 | locus YDR502C, strain sam2, hits give low values 0.988 | locus YEL003W, strain gim4, hits give low values 1.04 | locus YEL037C, strain rad23, hits give low values 1.03 | locus YEL061C, strain CIN8 (second series), hits give low values 1.03 | locus YEL061C, strain CIN8, hits give low values 1.01 | locus YER015W, strain faa2, hits give low values 1.03 | locus YER016W, strain bim1, hits give low values 1.03 | locus YER110C, hits give low values 1 | locus YER111C, strain swi4, hits give low values 1.03 | locus YER155C, strain BEM2 (second series), hits give low values 0.99 | locus YER155C, strain BEM2, hits give low values 1.01 | locus YER167W, strain BCK2, hits give low values 1.01 | locus YFR010W, strain ubp6, hits give low values 1.03 | locus YGL078C, strain dbp3, hits give low values 1.02 | locus YGL086W, strain mad1, hits give low values 0.999 | locus YGL167C, strain pmr1, hits give low values 1.03 | locus YGL173C, strain kem1, hits give low values 1.06 | locus YGL227W, strain vid30, hits give low values 1.02 | locus YGL240W, strain doc1, hits give low values 1.01 | locus YGL248W, strain PDE1, hits give low values 1.02 | locus YGL253W, strain hxk2, hits give low values 1.05 | locus YGR135W, strain pre9, hits give low values 1 | locus YGR229C, strain SMI1, hits give low values 1.02 | locus YGR252W, strain gcn5, hits give low values 0.96 | locus YHR013C, strain ard1, hits give low values 1.04 | locus YHR027C, strain rpn1, hits give low values 1.04 | locus YHR030C, strain SLT2, hits give low values 1.01 and 0.973 | locus YHR079C, strain IRE1 (second series), hits give low values 1 | locus YHR079C, strain IRE1, hits give low values 0.97 | locus YHR094C, strain hxt1, hits give low values 0.996 | locus YHR129C, strain ARP1, hits give low values 1.01 | locus YHR142W, strain chs7, hits give low values 1.05 | locus YHR200W, strain rpn10, hits give low values 0.999 | locus YIL066C, strain RNR3, hits give low values 1.01 | locus YIL073C, strain SPO22, hits give low values 0.986 | locus YIL125W, strain kgd1, hits give low values 1 | locus YIR030C, strain dcg1, hits give low values 1 | locus YJL092W, strain hpr5, hits give low values 1.03 | locus YJL095W, strain BCK1 (second series), hits give low values 1.03 | locus YJL095W, strain BCK1, hits give low values 1.02 and 0.963 | locus YJL115W, strain asf1, hits give low values 1.03 | locus YJL129C, strain trk1, hits give low values 1.04 | locus YJL134W, strain LCB3, hits give low values 1.01 | locus YJL154C, strain vps35, hits give low values 1.02 | locus YJL164C, strain tpk1, hits give low values 1.03 | locus YJL166W, strain qcr8, hits give low values 1.02 | locus YJL168C, strain set2, hits give low values 1.01 | locus YJL187C, strain SWE1 (second series), hits give low values 1 | locus YJL187C, strain SWE1, hits give low values 1.05
